Among the data in PubChem BioAssay (NCI) are growth values, retold here.

This is part of a sample that, as a whole, favours compounds with a hit. Of some 83,000 tested, about 20% had one in any assay.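 Step 1: grow cells in 96-well plates. Step 2: add test compound at a single concentration. Step 3: incubate 48 h. Step 4: record percent growth.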 Unmarked numbers belong to inactive results. Calls of active or inactive are those of the source. The calls were made as follows: active = growth percent below 10; inactive = the rest.

Among the test systems are HCT-15 colon; HT29 colon; SNB-75 CNS; SNB-19 CNS; U251 CNS; PC-3 prostate; SK-MEL-5 melanoma; UACC-62 melanoma; LOX IMVI melanoma; SK-MEL-28 melanoma; SK-MEL-2 melanoma; EKVX NSCLC; SN12C renal; UO-31 renal; TK-10 renal; ACHN renal; CAKI-1 renal; A498 renal; CCRF-CEM leukemia; MOLT-4 leukemia.
Common to all, as to experiment: NCI-60 one-dose screen, 48 h (100 = growth as untreated, 0 = no growth, -100 = all killed)
Conditions in all cases: 10 µM unless noted

For the molecule `CCOC(=O)c1cc2oc(/C=C/c3cc(=O)c4cc(Cl)ccc4o3)cc2[nH]1`, the growth in the experiment on HCT-15 colon was 105%; in the experiment on HT29 colon, 96.6%; with SNB-75 CNS, 73%; in the experiment on SNB-19 CNS, 92.1%; with U251 CNS, 92.5%; with PC-3 prostate it was 85.2%. The growth with SK-MEL-5 melanoma was 68.2%; in the experiment on UACC-62 melanoma, 75.8%; in the experiment with LOX IMVI melanoma, 101%; with SK-MEL-28 melanoma, 91.4%; in the experiment with SK-MEL-2 melanoma, 82.1%; with EKVX NSCLC, 89.7%. Besides, the growth with SN12C renal was 62.4%; with UO-31 renal, 81.8%; in the experiment with TK-10 renal, 113%; in the experiment on ACHN renal it was 97.8%; with CAKI-1 renal, 79%; in the experiment on A498 renal it was 115%. Besides, the growth in the experiment with CCRF-CEM leukemia is 105%; with MOLT-4 leukemia it was 88.9%.
For the molecule `Cc1ccc(-c2cc(-c3ccccc3)n(-c3ccccc3)n2)cc1`, the growth is 106% in the experiment with HCT-15 colon; 96.7% in the experiment with HT29 colon; 99.4% in the experiment with SNB-75 CNS; 95.4% with SNB-19 CNS; 97.7% in the experiment on U251 CNS; 99.6% with PC-3 prostate. In addition, the growth in the experiment with SK-MEL-5 melanoma is 106%; with UACC-62 melanoma, 88.2%; with LOX IMVI melanoma it was 99%; with SK-MEL-28 melanoma, 98.2%; with SK-MEL-2 melanoma it was 74.6%; in the experiment on EKVX NSCLC it was 98.6%. Also, the growth in the experiment on SN12C renal is 107%; in the experiment with UO-31 renal it was 79.1%; in the experiment on TK-10 renal it was 99.4%; in the experiment with ACHN renal, 95.3%; in the experiment on CAKI-1 renal it was 94.5%; with A498 renal, 92.1%. Moreover, the values for the growth in the experiment with CCRF-CEM leukemia and with MOLT-4 leukemia were 84.9% and 81.5%, respectively.
Consider `CCOC(=O)C1=CCC(n2cc(C)c(=O)[nH]c2=O)O1` (stereo not given), for which the growth in the experiment on HCT-15 colon is 111%; with HT29 colon, 110%; with SNB-75 CNS, 103%; in the experiment with SNB-19 CNS, 103%; in the experiment on U251 CNS, 98.8%; in the experiment on PC-3 prostate, 84.7%. Also, the growth in the experiment with SK-MEL-5 melanoma was 112%; in the experiment on UACC-62 melanoma, 96%; with LOX IMVI melanoma, 98.6%; in the experiment with SK-MEL-28 melanoma it was 112%; in the experiment with SK-MEL-2 melanoma, 105%; in the experiment with EKVX NSCLC, 104%. The growth with SN12C renal was 101%; in the experiment with UO-31 renal, 96.9%; in the experiment with TK-10 renal, 118%; in the experiment with ACHN renal, 103%; in the experiment with CAKI-1 renal it was 85.8%; in the experiment on A498 renal, 121%. For the same molecule, the growth in the experiment with CCRF-CEM leukemia was 98.8%; in the experiment on MOLT-4 leukemia it was 94.7%.
Regarding `O=c1ccn(C2CC=C(CO)O2)c(=O)[nH]1` (stereo not given), the growth with HCT-15 colon was 105%; in the experiment on HT29 colon it was 111%; in the experiment on SNB-75 CNS it was 108%; in the experiment with SNB-19 CNS, 108%; with U251 CNS, 102%; in the experiment on PC-3 prostate it was 85.9%. In addition, the growth with SK-MEL-5 melanoma was 90%; in the experiment with UACC-62 melanoma, 91.7%; with LOX IMVI melanoma it was 94%; in the experiment with SK-MEL-28 melanoma, 106%; in the experiment with SK-MEL-2 melanoma it was 105%; in the experiment on EKVX NSCLC, 105%. Besides, the growth is 92.1% in the experiment with SN12C renal; 110% with UO-31 renal; 100% in the experiment on TK-10 renal; 109% with ACHN renal; 63.1% in the experiment on CAKI-1 renal; 101% with A498 renal. The growth in the experiment on CCRF-CEM leukemia is 90.4%; in the experiment on MOLT-4 leukemia, 101%.
As for `CCCn1c(N)c(C(=O)CNc2ccc(I)cc2)c(=O)[nH]c1=O`, the growth with HCT-15 colon was 22.7%; in the experiment with HT29 colon it was 41.7%; in the experiment with SNB-75 CNS, 81.8%; in the experiment on SNB-19 CNS, 88.7%; in the experiment on U251 CNS it was 28.8%; in the experiment on PC-3 prostate it was 60.9%. Also, the growth in the experiment with SK-MEL-5 melanoma is 60.2%; with UACC-62 melanoma it was 37.1%; in the experiment with LOX IMVI melanoma, 18.7%; with SK-MEL-28 melanoma, 51.7%; in the experiment on SK-MEL-2 melanoma, -7.88% (active); in the experiment with EKVX NSCLC, 77.9%. The growth was 44.6% in the experiment on SN12C renal; 30.1% in the experiment with UO-31 renal; 59% in the experiment on TK-10 renal; 50.7% with ACHN renal; 58.3% in the experiment on CAKI-1 renal; 49.2% in the experiment on A498 renal. Further, the growth is 55.9% in the experiment with CCRF-CEM leukemia and 29.2% in the experiment on MOLT-4 leukemia.
In the case of `O=C(Nc1ccc2c(c1)C(=O)c1ccccc1-2)c1ccccc1`, the growth is 67.2% with HCT-15 colon; 35.8% in the experiment on HT29 colon; 86.6% in the experiment on SNB-75 CNS; 73% in the experiment on SNB-19 CNS; -13.9% (active) with U251 CNS; 92.9% in the experiment with PC-3 prostate. Further, the growth in the experiment with SK-MEL-5 melanoma was 97.9%; in the experiment on UACC-62 melanoma, 90.2%; in the experiment with LOX IMVI melanoma, 73.2%; with SK-MEL-28 melanoma, 105%; with SK-MEL-2 melanoma it was 82.4%; with EKVX NSCLC, 97.4%. The growth with SN12C renal is 56.9%; in the experiment on UO-31 renal it was 69.7%; in the experiment on TK-10 renal it was 46.9%; in the experiment with ACHN renal it was 63.8%; in the experiment on CAKI-1 renal, 74.7%; with A498 renal, 66.4%. Besides, the values for the growth in the experiment on CCRF-CEM leukemia and in the experiment on MOLT-4 leukemia were 101% and 97.7%, respectively.
For the molecule `Cc1cc(Cl)ccc1Nc1nc(C(F)(F)F)ccc1C(=O)N/N=C/c1ccc(Cl)cc1`, the growth in the experiment with HCT-15 colon is 5.02% (active); in the experiment with HT29 colon, 3.44% (active); in the experiment with SNB-75 CNS, -21.9% (active); with SNB-19 CNS, 14.6%; in the experiment on U251 CNS, 2.95% (active); in the experiment on PC-3 prostate, -2.59% (active). In addition, the growth with SK-MEL-5 melanoma is -13.8% (active); in the experiment with UACC-62 melanoma, -0.152% (active); in the experiment on LOX IMVI melanoma it was 0.0613% (active); in the experiment on SK-MEL-28 melanoma, 20.9%; in the experiment with SK-MEL-2 melanoma, -20.6% (active); in the experiment on EKVX NSCLC, 3.77% (active). In addition, the growth in the experiment with SN12C renal was 4.31% (active); with UO-31 renal, -43.3% (active); in the experiment with TK-10 renal, 9.18% (active); with ACHN renal it was -1.46% (active); in the experiment on CAKI-1 renal, -23.1% (active); in the experiment with A498 renal, -21.1% (active). In addition, the growth in the experiment with CCRF-CEM leukemia is -18.8% (active); in the experiment on MOLT-4 leukemia it was -20.1% (active).
Take `Cc1ccc(C(=O)Cc2ccccc2)c(O)c1`: the growth is 102% in the experiment with HCT-15 colon; 110% with HT29 colon; 97.8% in the experiment with SNB-75 CNS; 95.4% in the experiment with SNB-19 CNS; 98.9% in the experiment on U251 CNS; 99.8% in the experiment on PC-3 prostate. Moreover, the growth was 108% in the experiment on SK-MEL-5 melanoma; 90.4% in the experiment with UACC-62 melanoma; 98% in the experiment on LOX IMVI melanoma; 117% in the experiment with SK-MEL-28 melanoma; 101% in the experiment with SK-MEL-2 melanoma; 99.4% in the experiment on EKVX NSCLC. In addition, the growth was 94.8% with SN12C renal; 86.4% in the experiment on UO-31 renal; 104% with TK-10 renal; 102% with ACHN renal; 95% in the experiment on CAKI-1 renal; 79.3% in the experiment with A498 renal. Moreover, the results for the growth in the experiment with CCRF-CEM leukemia and in the experiment on MOLT-4 leukemia were 112% and 92.3%, respectively.
